Measured values from PubChem BioAssay AID652016 (National Center for Advancing Translational Sciences (NCATS), 2013).
Results filed as inconclusive are left out. Calls of active or inactive are those of the source. The call rests on the fitted dose curve; in most records, active means well fitted inhibition curve with a large enough effect; inconclusive means small, poorly fitted or top-dose-only effect; inactive means flat fitted curve, though single readings scatter.

Target: Luciferin 4-monooxygenase (Photinus pyralis) (UniProt P08659)
Sequence (P08659 whole entry, looked up): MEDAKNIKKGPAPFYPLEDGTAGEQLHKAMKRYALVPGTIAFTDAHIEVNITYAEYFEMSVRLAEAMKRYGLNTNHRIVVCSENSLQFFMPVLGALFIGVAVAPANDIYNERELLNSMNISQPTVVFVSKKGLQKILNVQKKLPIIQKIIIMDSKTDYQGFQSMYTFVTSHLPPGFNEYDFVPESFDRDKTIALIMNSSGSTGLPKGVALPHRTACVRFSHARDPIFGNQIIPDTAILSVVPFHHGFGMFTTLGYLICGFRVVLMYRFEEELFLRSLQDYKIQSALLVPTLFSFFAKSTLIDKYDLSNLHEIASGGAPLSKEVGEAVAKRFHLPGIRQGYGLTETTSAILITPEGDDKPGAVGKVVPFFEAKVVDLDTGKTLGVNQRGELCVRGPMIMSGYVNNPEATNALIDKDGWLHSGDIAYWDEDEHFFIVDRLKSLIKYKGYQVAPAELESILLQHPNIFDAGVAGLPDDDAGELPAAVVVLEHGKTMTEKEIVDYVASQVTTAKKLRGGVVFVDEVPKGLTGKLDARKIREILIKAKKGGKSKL
Test: qHTS Assay for Inhibitors of Firefly Luciferase from the GSK Published Protein Kinase Inhibitor Set
Conditions: purified firefly luciferase, luminescence inhibition; series mostly up to 57.5 µM; activity change, negative = inhibition: at the top concentration
Source text: FLuc (firefly luciferase) is the prototypical bioluminescent reporter gene from Photinus pyralis.[1] The enzyme catalyzes the oxidation luciferin via luciferin-AMP to produce light. FLuc is used in cell-based reporter gene-based assays for screening small molecule chemical libraries. However, small molecule luciferase inhibitors present in most large chemical libraries are often enriched in the output of high throughput screens using this reporter sometimes complicating interpretation and candidate selection.
RLuc is a bioluminescent reporter gene luciferase from Renilla reniformis, also known as the sea pansy. RLuc uses the luciferin substrate coelenterazine. RLuc is often used in combination with the nonhomologous luciferase FLuc (firefly luciferease) as a trasfection or pathway normalization control. Recently, non-homologous reporters have been described for high throughput screening 'coincidence' reporter gene strategies.
1. Fan F, Wood KV (2007) Bioluminescent assays for high-throughput screening. Assay Drug Dev Technol 5: 127-136.
2. Thorne N, Inglese J, Auld DS (2010) Illuminating insights into firefly luciferase and other bioluminescent reporters used in chemical biology. Chem Biol 17: 646-657.
3. […] Chem Biol 19: 1060-1072.
4. Michelini E, Cevenini L, Mezzanotte L, Coppa A, Roda A (2010) Cell-based assays: fuelling drug discovery. Anal Bioanal Chem 398: 227-238.
5. Cheng KC, Inglese J (2012) A coincidence reporter-gene system for high-throughput screening. Nat Methods 9: 937.
Biochemical firefly luciferase enzyme assay
NCGC Assay Protocol Summary:
Reagents: 50mM Tris acetate, pH 7.5; 10mM Mg acetate; 10uM D-luciferin (Sigma #L9504); 10uM ATP; 0.01% Tween-20; 0.05% BSA; 10nM P. pyralis luciferase (Sigma #L9506)
Control compounds used were two known firefly luciferase inhibitors (compounds (2) and (5) in Auld et al., 2010), and DMSO.
Three microliters containing firefly luciferase substrates in buffer (final concentrations: 50mM Tris acetate, pH 7.5, 10mM Mg acetate, 0.01% Tween-20, 0.05% BSA, 10uM D-luciferin, and 10uM ATP) are dispensed into each well of a Greiner white, solid-bottom 1536-well format plate using a flying reagent dispenser (FRD). These assay plates were then treated with 23nL of compound or DMSO using a Kalypsys pin tool, which allows for delivery of a 7-point interplate titration of each compound to the assay plates (quantitative HTS), with final compound concentrations ranging from approximately 60uM to 300pM. One microliter of firefly luciferase in 50mM Tris-acetate buffer was then delivered by FRD to each well for a final enzyme concentration of 10nM. Luciferase activity was then measured using an Envision plate reader (PerkinElmer), with an average incubation time of 5 min.
On the % scale 0 is the no-effect control and ±100 the full control effect; potency means the concentration at half of the fitted maximal effect.

Activity change, negative = inhibition, inactive:
COc1ccc(-c2oc3ncnc(N)c3c2-c2ccc(NC(=O)Nc3cc(C(F)(F)F)ccc3F)cc2)cc1 0.585%, C#Cc1cccc(Nc2ncnc3ccc(OCCCCNCCS(C)(=O)=O)cc23)c1 7.77%, Nc1nonc1-c1nc2cnccc2n1C1CC1 5.21%, Fc1ccc(-c2ncn(CCCN3CCOCC3)c2-c2ccncc2)cc1 -12.5%, CCS(=O)(=O)c1ccc(OC)c(Nc2ncc(-c3cccc(F)c3)o2)c1 7.1%, COc1cc(Nc2ncc3c(C)nc(-c4cccc(Oc5ccccc5)c4)n3n2)cc(OC)c1OC 0.978%, Cn1c(-c2nonc2N)nc2cnccc21 4.48%, CCn1c(-c2nonc2N)nc2c(C#CCN)ncc(OCCCN)c21 2.26%, COC(=O)c1sc(-n2cnc3cc(OC)c(OC)cc32)cc1OCc1ccccc1C(F)(F)F 7.89%, NS(=O)(=O)c1cccc(-c2cc3ccncc3cc2OCc2ccccc2)c1 -9.85%, NC(=O)c1sc(-n2cnc3ccccc32)cc1OCc1ccccc1Br -3.22%, O=C1NC(=O)C(c2cccc(Cl)c2)=C1Nc1ccc(Cl)c(C(=O)O)c1 9.38%, NC(=O)c1sc(-n2cnc3ccc(C(F)(F)F)cc32)cc1OCc1ccccc1Br -6.69%, CCOc1nccc2c1nc(-c1nonc1N)n2CC 14.4%, FC(F)(F)c1cccc(Nc2nccc(-c3cnn4nc(-c5ccccc5)ccc34)n2)c1 -11.3%, CN(C)c1ccc2[nH]c(O)c(C=Nc3ccc(S(N)(=O)=O)cc3)c2c1 -13.5%, COc1ccc(-c2coc3ncnc(N)c23)cc1 0.905%, CC1=C(C(=O)Nc2ccc3[nH]ncc3c2)C(c2ccc(Cl)c(Cl)c2)CC(=O)N1 (stereo not given) 7.19%, NS(=O)(=O)c1ccc(N=Nc2c(O)[nH]c3ccc(C(=O)NCCCn4ccnc4)cc23)cc1 7.5%, Nc1nc(-c2ccc(F)cc2)c(-c2ccc3ncccc3n2)s1 10.4%, CS(=O)(=O)CCNCc1ccc(-c2ccc3ncnc(Nc4ccc(OCc5cccc(C(F)(F)F)c5)cc4)c3c2)o1 0.519%, COc1cccc(COc2cc(-n3cnc4ccccc43)sc2C(N)=O)c1 2.69%, Fc1ccc(-c2cc(-c3cn[nH]c3-c3ccccn3)ccn2)cc1 -9.65%, O=C(Nc1n[nH]c2nnc(-c3cccnc3)cc12)C1CC1 6.05%, O=C(Nc1ccc(Oc2ccc3nc(NC(=O)c4ccccc4)[nH]c3c2)cc1)Nc1cc(C(F)(F)F)ccc1F -14.8%, CCn1c(-c2nonc2N)nc2cnc(Oc3cccc(NC(=O)c4ccc(OCCN5CCOCC5)cc4)c3)cc21 -9.42%, COc1cc2c(cc1Nc1nc(N3CCc4ccccc43)c3cc[nH]c3n1)N(C(=O)CN(C)C)CC2 3.81%, CN(C)CCCn1c(-c2nonc2N)nc2cnccc21 10.5%, COc1cc2ncnc(Nc3ccc(C)c(O)c3)c2cc1OC 1.88%, COc1cccc(-n2nc(C)c3c(NN=C(C)c4ccncc4)ncnc32)c1 -0.792%, Cc1nnc(-c2ccc(C)c(-c3ccc(C(=O)NCc4ccc(Cl)cc4)cc3)c2)o1 3.77%, CS(=O)(=O)c1ccc(Oc2nccc(-c3c(-c4ccc(F)cc4)ncn3C3CCNCC3)n2)cc1 7.12%, CS(=O)(=O)CCNCc1ccc(-c2ccc3ncnc(Nc4ccc(OCc5ccccc5)c(C(F)(F)F)c4)c3c2)o1 -16.6%, COc1cc2ncn(-c3cc(OCCc4ccccc4)c(C(N)=O)s3)c2cc1OC 0.383%

Potency, inactive:
NS(=O)(=O)c1ccc(N=Cc2c(O)[nH]c3ccc4ncsc4c23)cc1

Potency, active:
N#Cc1cccc(Nc2ncc(-c3ccccc3)o2)c1 1.03 µM, COc1cccc(-c2c[nH]c3c(NN=Cc4ccncc4)ncnc23)c1 5.8 µM, COC(=O)Nc1nc2ccc(Oc3ccc(NC(=O)Nc4cccc(C(=O)O)c4)cc3)cc2[nH]1 0.116 µM, COc1ccc(-c2cc3c(N)ncnc3o2)cc1 6.51 µM, COc1ccccc1Nc1ncc(-c2ccccc2)o1 1.03 µM
